High-throughput results from PubChem.
PI5P4Ka inh: blocks human PI5P4K alpha kinase activity. PI5P4Kalpha enzyme, ADP-Glo luminescence, 60 min; stronger effect = lower value. AID 652105. 330,000 tested, 1.2% active. P48426. max response, %; active means max response of -50% or lower; inconclusive means between -30% and -50%; inactive means -30% or higher; further: value at the top dose of about 77 µM; on the % scale 0 is the no-effect control and ±100 the full control effect
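Compounds were pin-transferred onto PI5P4Kalpha and substrate in HEPES pH 7.4 buffer with EGTA, CHAPS and 5% DMSO. ATP (5 microM final) started the reaction, which ran 60 minutes at room temperature before ADP-Glo detection.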
BAZ2B inh: blocks human BAZ2B; AlphaScreen BAZ2B-H3K14Ac peptide displacement; Potency, µM (series often up to 114 µM), without a hit: at the highest dose activity change, negative = inhibition, actives largely listed as inhibitors; 360,000 tested, 4.4% active; further: potency means the concentration at half of the fitted maximal effect; on the % scale 0 is the no-effect control and ±100 the full control effect; nearly all actives have a fitted effect of over 60% in size
Target sequence (Q9UIF8 whole entry, looked up): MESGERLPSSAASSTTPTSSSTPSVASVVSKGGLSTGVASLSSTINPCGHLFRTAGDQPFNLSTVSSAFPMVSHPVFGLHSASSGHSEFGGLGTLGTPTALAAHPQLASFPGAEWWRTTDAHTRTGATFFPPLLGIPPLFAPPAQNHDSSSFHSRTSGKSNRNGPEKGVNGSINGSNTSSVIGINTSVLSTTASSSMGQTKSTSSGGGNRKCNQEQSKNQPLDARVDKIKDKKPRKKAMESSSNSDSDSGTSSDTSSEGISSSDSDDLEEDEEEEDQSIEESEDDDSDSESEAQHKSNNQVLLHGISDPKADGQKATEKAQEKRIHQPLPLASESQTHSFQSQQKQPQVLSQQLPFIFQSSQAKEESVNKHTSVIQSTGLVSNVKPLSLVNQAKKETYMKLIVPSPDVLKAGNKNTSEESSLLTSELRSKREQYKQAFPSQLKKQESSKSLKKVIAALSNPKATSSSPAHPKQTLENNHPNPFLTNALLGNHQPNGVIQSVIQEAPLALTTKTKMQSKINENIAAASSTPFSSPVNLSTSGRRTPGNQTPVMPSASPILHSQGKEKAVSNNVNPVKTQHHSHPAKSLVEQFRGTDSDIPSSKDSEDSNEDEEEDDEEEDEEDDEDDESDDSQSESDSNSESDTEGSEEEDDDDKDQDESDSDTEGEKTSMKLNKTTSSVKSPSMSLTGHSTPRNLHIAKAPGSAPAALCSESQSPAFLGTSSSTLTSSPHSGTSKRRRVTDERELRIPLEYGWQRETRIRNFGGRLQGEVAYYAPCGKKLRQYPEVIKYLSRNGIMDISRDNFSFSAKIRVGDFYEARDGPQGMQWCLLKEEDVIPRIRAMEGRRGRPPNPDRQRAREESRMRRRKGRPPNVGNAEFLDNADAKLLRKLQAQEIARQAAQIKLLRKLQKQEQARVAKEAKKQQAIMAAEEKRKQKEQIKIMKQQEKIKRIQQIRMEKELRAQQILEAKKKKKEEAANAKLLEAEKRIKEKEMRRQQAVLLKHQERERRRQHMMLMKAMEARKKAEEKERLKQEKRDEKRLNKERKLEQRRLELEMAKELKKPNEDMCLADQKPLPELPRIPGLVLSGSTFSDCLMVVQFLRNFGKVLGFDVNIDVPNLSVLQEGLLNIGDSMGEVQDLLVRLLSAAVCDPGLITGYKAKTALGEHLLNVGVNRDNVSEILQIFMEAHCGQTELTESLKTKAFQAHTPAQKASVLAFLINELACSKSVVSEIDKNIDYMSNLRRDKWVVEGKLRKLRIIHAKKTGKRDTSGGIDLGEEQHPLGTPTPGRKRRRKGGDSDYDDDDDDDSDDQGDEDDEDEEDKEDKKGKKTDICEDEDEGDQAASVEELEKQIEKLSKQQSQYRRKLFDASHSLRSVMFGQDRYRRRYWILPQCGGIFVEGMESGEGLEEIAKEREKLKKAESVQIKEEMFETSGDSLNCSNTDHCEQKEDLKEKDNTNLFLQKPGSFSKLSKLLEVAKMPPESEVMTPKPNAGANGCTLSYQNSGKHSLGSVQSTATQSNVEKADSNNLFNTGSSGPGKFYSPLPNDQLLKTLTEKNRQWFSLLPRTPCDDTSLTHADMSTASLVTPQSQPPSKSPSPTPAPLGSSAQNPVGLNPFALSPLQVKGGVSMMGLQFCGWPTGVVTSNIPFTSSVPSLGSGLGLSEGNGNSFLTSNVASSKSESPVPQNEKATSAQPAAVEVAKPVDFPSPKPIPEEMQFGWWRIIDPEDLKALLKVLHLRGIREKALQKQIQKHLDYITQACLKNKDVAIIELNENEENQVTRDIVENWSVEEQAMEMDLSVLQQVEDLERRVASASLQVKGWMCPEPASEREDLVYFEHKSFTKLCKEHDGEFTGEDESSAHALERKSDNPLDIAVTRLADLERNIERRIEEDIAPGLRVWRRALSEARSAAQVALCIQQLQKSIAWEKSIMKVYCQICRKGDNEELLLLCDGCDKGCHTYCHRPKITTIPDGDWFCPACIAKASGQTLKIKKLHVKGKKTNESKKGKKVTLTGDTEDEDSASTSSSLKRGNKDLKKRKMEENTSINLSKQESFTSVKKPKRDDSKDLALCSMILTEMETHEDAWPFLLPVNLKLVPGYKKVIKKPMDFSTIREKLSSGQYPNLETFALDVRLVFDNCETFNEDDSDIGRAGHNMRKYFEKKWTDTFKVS
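AlphaScreen displacement of biotin-H3(5-23)K14Ac peptide (50 nM final) from BAZ2B (50 nM final) in PBS pH 7.4, 0.01% Tween-20; complex preformed 30 min RT, then compounds (top 110 uM) 30 min RT, beads 20 min dark.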
HP1b binding inh: blocks HP1-beta chromodomain binding to methylated histone tails; P83916; AlphaScreen HP1-beta / biotin-H3K9me3 peptide binding; Potency, µM (series often up to 114 µM), for the others: top-dose activity change, negative = inhibition, most hits filed as inhibitors; 390,000 tested, 0.56% active; further: potency means the concentration at half of the fitted maximal effect; nearly all actives have a fitted effect of over 70% in size
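HP1-beta protein (50 nM final) preincubated 30 min at room temperature with biotinylated H3(1-18)K9me3 peptide (50 nM) in PBS pH 7.4, 0.01% Tween-20, then compound added for 30 min. AlphaScreen streptavidin donor/nickel chelate acceptor beads (10 ug/mL final), 30 min dark, luminescence read.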
KDM4E inh: JMJD2E (human) inhibition; B2RXH2; JMJD2E catalytic domain, FDH-coupled NADH fluorescence (FDH is formaldehyde dehydrogenase); Potency, µM (doses to about 57.1 µM), inactives show at the highest dose activity change, negative = inhibition, usual class: inhibitors; 230,000 tested, 1.6% active; AID 2147; active means well fitted inhibition curve with a large enough effect, not every such curve was filed as active; inconclusive means small, poorly fitted or top-dose-only effect, or another doubt; inactive means no such curve, though single readings can be large or run the other way;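 further: potency means the concentration at half of the fitted maximal effect; 0% = wells with enzyme and -100% = buffer wells without enzyme; nearly all actives have a fitted effect of over 50% in size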
JMJD2A Tudor: JMJD2A Tudor domain (human) inhibition; O75164; AlphaScreen JMJD2A-Tudor / H3K4me3 peptide binding; Potency, µM (doses to about 114 µM), without a hit: at the top dose activity change, negative = inhibition, usual class: inhibitors; 390,000 tested, 4.4% active; AID 504339; further: potency means the concentration at half of the fitted maximal effect; on the % scale 0 is the no-effect control and ±100 the full control effect; nearly all actives have a fitted effect of over 50% in size
L3MBTL1 block: blocks human L3MBTL1. AlphaScreen L3MBTL1–H3K9me1 peptide binding. Potency, µM (highest dose often 57.1 µM), for the others: at the top dose activity, negative = inhibition, usual class: inhibitors. 230,000 tested, 0.66% active. AID 485360; further: potency means the concentration at half of the fitted maximal effect; on the % scale 0 is the no-effect control and ±100 the full control effect; nearly all actives have a fitted effect of over 60% in size
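Displacement of a biotinylated histone H3(1-15) peptide monomethylated at Lys9 (75 nM) from L3MBTL1 (50 nM) was measured by AlphaScreen after a 30 min room-temperature compound incubation; cefsulodin titration served as intraplate control.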
The depositor's hits bear a star; ? = inconclusive; . = no result given; ! = a repeat was not active; [ ] = dose if it differs, or a comment. The list is not random: actives were taken first. Their share in the collection is about 5.7%. Unless noted, the call rests on the fitted dose curve; in most records, active means well fitted inhibition curve with a large enough effect; inconclusive means small, poorly fitted or top-dose-only effect; inactive means no such curve, though single readings can be large or run the other way.

SMILES	PI5P4Ka inh	BAZ2B inh	HP1b binding inh	KDM4E inh	JMJD2A Tudor	L3MBTL1 block
Cc1cc(NC(c2cccnc2)c2ccc3cccnc3c2O)no1 (configuration not stated)	-10.3	7.94µM*	26.2%	?	31.6µM*	?
COc1ccc(CNS(=O)(=O)c2cc3c(cc2Cl)NC(=O)CO3)cc1	1.2	?	15.3%	.	-13.2%	5.4%
CCOC(=O)C(C)NC(=O)c1cc2c(=O)[nH]c3ccc(C)cc3c2s1 (configuration not stated)	.	6.0%	34.1%	.	1.1%	.
CC1CCN(S(=O)(=O)N2CCC(C(=O)NCc3ccc(F)cc3Cl)CC2)CC1	-12.9	.	.	.	.	.
CCN1C(=O)/C(=C\c2cccs2)C(C(=O)OC)=C1C	-1.2	50.1µM*	?	2.5%	56.2µM*	.
O=C1OC(Nc2ccc3c(c2)OCO3)c2ccccc21 (configuration not stated)	-14.3	39.8µM*	?	?	50.1µM*	-2.0%
COC(=O)c1ccc(Cn2nnc3sc4c(c3c2=O)CCCC4)cc1	.	-9.0%	30.5%	.	-8.9%	.
Cc1cc(=O)[nH]c2nnc(SCC(=O)Nc3ccc(OC(F)(F)F)cc3)n12	.	0.1%	30.9%	.	-6.2%	.
CS(=O)(=O)c1cnc2c(S(=O)(=O)c3ccccc3)cnn2c1N	4.3	-25.0%	1.2%	-29.2%	28.2µM*	-17.6%
CCOC(=O)c1c(NC(=O)c2cc(-c3ccccc3OC)on2)sc(C)c1C	.	-2.7%	?	.	-18.4%	.
O=[N+]([O-])c1cc2no[n+]([O-])c2cc1N1CCCCC1	-79.6*	.	14.1µM*	.	44.7µM*	.
CCOC(=O)N1CCc2c(sc(NC(=O)c3ccc(S(=O)(=O)N4CCCC4)cc3)c2C#N)C1	-81.9*	10.4%	43.6%	-8.5%	-20.1%	15.4%
NC(=O)c1cc([N+](=O)[O-])c(Cl)cc1NCc1cccnc1	-1.2	11.5%	37.2%	.	-15.8%	1.8%
CCn1c(C)c(C)c2cc(C(=O)NCc3ccc(N(C)C)cc3)ccc21	.	22.4µM*	?	.	22.4µM*	.
CCOc1ccc(C(=O)CCC(=O)Nc2ncccc2O)cc1	?	56.2µM*	13.0%	.	-31.0%	-14.3%
O=C(C1CCN(Cc2ccc(OCc3ccccc3)cc2)CC1)N1CCCC1	.	79.4µM*	?	0.6%	1.58µM*	7.2%
COc1ccc(C(=O)Nc2ccc(Nc3ccccc3)cc2)cc1[N+](=O)[O-]	1.6	?	?	.	35.5µM*	-28.8%
CCCCCCCCCCCC1=C(O)C(=O)C=C(O)C1=O	-62.4*	.	?	20µM*!	28.2µM*	.
Cc1cc(C)cc(N=c2c([N+](=O)[O-])nn(-c3ccc(Cl)cc3)n2O)c1	0.3	?	-26.5%	8.5%	?	.
CC(=O)NNC(=S)NC(=O)c1cccc([N+](=O)[O-])c1	?	?	?	-13.2%	8.91µM*	1.3%
COc1cccc(CN2CC(C(=O)NC3CCC3)CCC2=O)c1 (configuration not stated)	-3.8	0.6%	11.0%[57 µM]	.	-18.1%	.
CC(=O)Nc1ccc(CN2CCN(c3cccc(C(F)(F)F)c3)CC2)cc1	.	50.1µM*	-49.9%	?	2.51µM*	.
Cc1c(CNC2CCC(C)CC2)c(C(=O)O)c(C)n1Cc1ccc(Cl)cc1 (configuration not stated)	.	?	9.2%	.	-20.1%	.
C=CCn1c(SCC(=O)NC2CCCCC2)nc2ccccc2c1=O	-5.0	-23.3%	24.8%	8.4%	0.0%	-0.6%
Cc1ccc(C(=O)NCC(=O)OCC(=O)NCCc2ccccc2)s1	?	?	-7.6%	1.6%	50.1µM*	?
SMILES	PI5P4Ka inh	BAZ2B inh	HP1b binding inh	KDM4E inh	JMJD2A Tudor	L3MBTL1 block
Cc1ccccc1NCc1ccccc1O	2.2	56.2µM*	-3.4%	-7.6%	?	-3.1%
CCOC(=O)C(=CNNc1ccccc1)C(=O)OCC	0.0	?	-35.2%	-11.4%	79.4µM*	0.3%
O=S(=O)(Nc1nc2ccccc2s1)c1ccc(Cl)s1	.	0.8%	11.6%	2.3%	-3.3%	.
COc1ccc(C(=O)Nc2nnc(C(F)(F)F)s2)cc1	-0.7	0.4%	?	-4.5%	56.2µM*	5.5%
Cn1c(SCC(=O)N/N=C/C=C/c2ccccc2[N+](=O)[O-])nc2ccccc21	-2.2	-5.1%	-7.4%	2.4%	-5.0%[57.1 µM]	11.0%
COc1ccc(-c2cc3ccc(O)c(CN4CCN(C)CC4)c3oc2=O)cc1OC	.	17.1%	26.5%[57 µM]	.	-5.2%	.
Cc1cccc(N2CCN(C(=S)c3ccccc3)CC2)c1	0.0	-37.7%	-5.9%	-7.4%	-32.9%	-11.5%
CC(C(=O)Nc1ccc2c(c1)OCO2)N(C)CC(=O)Nc1ccc(Cl)cc1 (configuration not stated)	-4.5	.	?	.	2.24µM*	.
COc1ccc(CNC(=O)c2c(C)oc3c2C(=O)c2ccccc2C3=O)cc1	-3.7	7.94µM*	7.5%	-13.1%	?	-0.8%
COc1ccc(NC(=O)N(C)C[C@H]2Oc3cc(Br)ccc3S(=O)(=O)N([C@H](C)CO)C[C@@H]2C)cc1	0.2	.	.	.	.	.
COC1=C/C(=C/c2c(N)n3nc(CC(=O)N4CCCCC4)sc3nc2=O)C=CC1=O	-63.9*	-22.0%	19.6%	.	-13.1%	.
NC(Cc1ccccc1)c1csc(NC(=O)Nc2ccccc2Oc2ccccc2)n1 (configuration not stated)	-21.9	.	.	.	.	.
NS(=O)(=O)c1ccc(NCc2ccccc2OCc2ccc(F)cc2)cc1	-2.1	56.2µM*	7.4%	-2.8%	-27.9%	1.2%
COc1cc(/C=C2\SC(=S)N(C(C(=O)O)c3ccccc3)C2=O)cc(OC)c1OC (configuration not stated)	-0.1	?	-16.0%	-0.3%	-31.0%	-8.4%
COCC(=O)Nc1ccc(Nc2ccccc2)cc1	-13.5	39.8µM*	-7.4%	-4.0%	-23.7%	-12.9%[11.4 µM]
Cc1ccc(-c2cc(NC(=O)CCl)n(-c3ccccc3)n2)cc1	2.1	-17.8%	-2.7%	-21.2%	79.4µM*	-2.3%
O=C(Cn1c(=O)c2cccn2c2cccnc21)NCCCN1CCN(c2ccc(F)cc2)CC1	-0.2	-32.3%	22.6%	.	-32.6%	.
Cn1c(=O)n(C)c2cc(NS(=O)(=O)c3ccccc3)c(NCc3ccccc3)cc21	.	50.1µM*	?	.	?	.
